# In PubChem BioAssay:
# Values joined by “and” are separate entries in the source; they are usually repeats but may differ in a detail not shown here. Identical values can stand only once. Active and inactive are the calls of the source.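 How the source made its calls, unless noted: active means compounds whose cell count with miR-34 switched on is under 0.7 times the count with it off; inactive means the rest.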
# Key:
# [1] = P. berghei load reduction in hepatocytes – cell-based, HepG2, luciferase luminescence, HepG2 viability, primary screen (AID 624349; in the data active means parasite load remaining mostly below about 12%, no sharp cut-off; inactive means mostly above about 10%;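 further: 100% = mean of DMSO negative control wells on the same plate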); conditions: P. berghei liver stage in HepG2, luciferase luminescence, concentration not given here; parasite load remaining: stronger effect = lower value; viability: measured here: HepG2 viability without parasites
# [2] = Wnt pathway potentiators raising nuclear beta-catenin – imaging, WNT3A-conditioned medium, mouse C2C12, NPC library, primary screen (AID 1117326; in the data active means nuclear beta-catenin stimulation mostly above about 4.2%, no sharp cut-off; inactive means mostly below about 10%; further: reference of the scale not given here); conditions: stronger effect = higher value
# [3] = stimulators of insulin release from INS-1E, primary screen, cell-based, 5 mM glucose, NPC library (AID 1117329;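 active means compound raises insulin release from rat beta cells at 5 mM glucose, no numeric limit stated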; further: reference of the scale not given here); conditions: rat INS-1E insulin secretion, at 10 µM, stronger effect = higher value
# [4] = growth inhibition of GSK3B-pretreated HCT116 cells – cell-based, CellTiter-Glo, 0.2 to 20 µM (AID 1117336;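 active means compounds lowering colon cancer cell viability after pretreatment blocking the GSK3B kinase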); conditions: HCT116 viability after GSK3B inhibitor, at 20 µM, stronger effect = higher value
# [5] = inhibition of endothelial tube formation, primary screen, imaging, VEGF stimulated, CD31 staining, tube area, NPC library (AID 1117340;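 active means compound that reduces growth-factor-driven endothelial tube area in a mixed cell culture, no cutoff stated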); conditions: VEGF-stimulated ADSC/ECFC co-culture, at 10 µM, stronger effect = higher value
# [6] = GLP1 release stimulators, primary, NCI-H716, NPC library (AID 1117341;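 active means compound raises GLP1 secretion from the human gut endocrine cells, with no numeric limit stated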; further: reference of the scale not given here); conditions: NCI-H716 cells, at 10 µM, stronger effect = higher value
# [7] = HCT116 colon cancer cell growth inhibition, primary screen, CellTiter-Glo luminescence, NPC library (AID 1117342;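 active means compounds that lower survival of HCT116 colon cancer cells in the luminescence readout, no numeric limit stated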); conditions: at 20 µM (top of the series)
# [8] = reduced SW480 viability measured with CellTiter-Glo, NPC library, primary (AID 1117343;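 active means compounds that lower viability of the colon cancer cells in the luminescence readout, with no numeric limit stated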); conditions: CellTiter-Glo luminescence; at 20 µM (top of the series) unless noted
# [9] = NPC library primary testing for decreased DLD-1 cell viability via CellTiter-Glo (AID 1117346;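 active means compounds that lower survival of DLD-1 colon cancer cells in the luminescence readout, no cutoff given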); conditions: DLD-1 viability, CellTiter-Glo luminescence; at 20 µM (top of the series)
# [10] = system: Aerobactin synthetase IucA (Klebsiella pneumoniae); experiment: inhibition of K. pneumoniae IucA enzyme – biochemical, Tocris library, absorbance (AID 1345561; call rule not given here;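 further: 100% = enzyme without compound and 0% = no enzyme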); conditions: purified IucA enzyme assay, absorbance (OD) read-out; stronger effect = lower value;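 tested at 8 µM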
# [11] = viability loss with induced miR-34 in A549 – imaging, A549 dox-inducible miR-34, nuclei and caspase counts, primary screen (AID 1347080); conditions: A549 miR-34 inducible, Hoechst nuclei count, 48 h
# [12] = galactose survival enhancers in mitochondrial complex I cybrids – cell-based, galactose medium, ATP luminescence, primary screen (AID 1645843;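 active means z-score of at least 1.8 in each of two replicates, scored against plate mean and spread of sample wells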;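 further: positive z means more ATP and so rescue of galactose-driven cybrid death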); conditions: complex I mutant cybrid cells, 72 h, stronger effect = higher value
# [13] = MELAS cybrid and Rieske KO viability enhancers – cell-based, MELAS cybrids, Rieske KO mouse fibroblasts, CellTiter-Glo, primary screen (AID 1508586;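 active means mean z-score across replicates of 1.96 or higher in either the MELAS or the Rieske mutant cell line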;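 further: z relative to plate mean and SD of compound and empty wells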); conditions: low glucose
# [14] = stronger effect = lower value, cell number ratio, induced over uninduced
# [15] = measured here: relative caspase fold change +Dox/-Dox
# [16] = measured here: total cells with miR-34 induction, stronger effect = lower value
# [17] = measured here: total cells without miR-34 induction
SMILES,parasite load remaining [1],viability [1] [%],nuclear beta-catenin stimulation ([2]; at 10 µM),"nuclear beta-catenin stimulation ([2]; stimulation, at 2 µM) [%]",insulin secretion stimulation [3],viability decrease [4],tube area decrease [5],GLP1 secretion stimulation [6],inhibition of viability [7],viability decrease (inhibition) [8],viability decrease (inhibition) [9],remaining activity [10],"fold change [11, 14]","fold change [11, 15]","cell count [11, 16]","cell count [11, 17]",z-score [12],"z-score ([13]; MELAS cybrid survival, CellTiter-Glo 48 h, stronger effect = higher value)","z-score ([13]; Rieske KO mouse fibroblast survival, CellTiter-Glo 72 h)"
Cc1cc(C)c(/C=C2\C(=O)Nc3ccccc32)[nH]1,27.2% (inactive),69.7,9.9% (inactive),0.7,-0.8% (inactive),20.1% (inactive),99.7% (active),12.8% (inactive),-18.7% (inactive),48.7% (inactive),37.2% (inactive),104% (inactive),1.05 (inactive) and 0.921 (inactive) and 0.87 (inactive),0.773 and 1.14 and 1.43,4600 and 5070 and 6640,4380 and 5510 and 7630,0.06 (inactive) and 0.095 (inactive),,
Cl/C(=C\n1cncn1)c1ccc(Cl)cc1Cl,,,3.9% (inactive),4,2.4% (inactive),3% (inactive),-2.8% (inactive),-1.4% (inactive),30.3% (inactive),13.4% (inactive),24.2% (inactive),121% (inactive),0.89 (inactive),0.653,8590,9640,-0.15 (inactive),,
CC1(c2ccccc2)OC(C(=O)O)=CC1=O (centres undefined),,,0.9% (inactive),1.2,0.9% (inactive),1.95% (inactive),0.2% (inactive),1.1% (inactive),-7.4% (inactive),4.5% (inactive),4.95% (inactive),122% (inactive),0.98 (inactive),0.832,9820,10000,-0.34 (inactive),,
C[C@H]1O[C@H](O[C@H]2[C@H](O)[C@@H](O)[C@@H](O[C@H]3[C@H](O)[C@@H](O)[C@H](O)O[C@@H]3CO)O[C@@H]2CO)[C@H](O)[C@@H](O)[C@@H]1N[C@H]1C=C(CO)[C@@H](O)[C@H](O)[C@H]1O,,,-0.6% (inactive),-1.1,0.7% (inactive),-5.3% (inactive),-8.2% (inactive),-2.2% (inactive),18.9% (inactive),-0.4% (inactive),-0.5% (inactive),108% (inactive),0.838 (inactive),1.97,7710,9210,0.18 (inactive),-0.1 (inactive),-0.573
